Inconclusive results are not listed. Calls of active or inactive are those of the source. Unless noted, calls come from the whole dose curve; as a rule, active = well fitted curve in the direction sought with a large enough effect; inconclusive = small, poorly fitted or top-dose-only effect, or another doubt; inactive = no such curve, though single readings can be large; an effect the other way counts as inactive or inconclusive.
Experiments:
[1] = target: ATPase family AAA domain-containing protein 5 (Homo sapiens) (UniProt Q96QE3); test: Validation screen for small molecules that inhibit ELG1-dependent DNA repair in human embryonic kidney (HEK293T) cells expressing luciferase-tagged ELG1 (AID 493107);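 note: cells co-treated with the DNA-damaging agent 5-fluorouridine alongside compound; series mostly up to about 46 µM; % is set by controls: 0 for no effect and ±100 for the full control effect; inhibitors lower the ELG1-luciferase luminescence signal; nearly all actives have a fitted effect of over 70% in size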
Chain of ATPase family AAA domain-containing protein 5 (Homo sapiens) (Q96QE3 whole entry, looked up, the tested form may be a part): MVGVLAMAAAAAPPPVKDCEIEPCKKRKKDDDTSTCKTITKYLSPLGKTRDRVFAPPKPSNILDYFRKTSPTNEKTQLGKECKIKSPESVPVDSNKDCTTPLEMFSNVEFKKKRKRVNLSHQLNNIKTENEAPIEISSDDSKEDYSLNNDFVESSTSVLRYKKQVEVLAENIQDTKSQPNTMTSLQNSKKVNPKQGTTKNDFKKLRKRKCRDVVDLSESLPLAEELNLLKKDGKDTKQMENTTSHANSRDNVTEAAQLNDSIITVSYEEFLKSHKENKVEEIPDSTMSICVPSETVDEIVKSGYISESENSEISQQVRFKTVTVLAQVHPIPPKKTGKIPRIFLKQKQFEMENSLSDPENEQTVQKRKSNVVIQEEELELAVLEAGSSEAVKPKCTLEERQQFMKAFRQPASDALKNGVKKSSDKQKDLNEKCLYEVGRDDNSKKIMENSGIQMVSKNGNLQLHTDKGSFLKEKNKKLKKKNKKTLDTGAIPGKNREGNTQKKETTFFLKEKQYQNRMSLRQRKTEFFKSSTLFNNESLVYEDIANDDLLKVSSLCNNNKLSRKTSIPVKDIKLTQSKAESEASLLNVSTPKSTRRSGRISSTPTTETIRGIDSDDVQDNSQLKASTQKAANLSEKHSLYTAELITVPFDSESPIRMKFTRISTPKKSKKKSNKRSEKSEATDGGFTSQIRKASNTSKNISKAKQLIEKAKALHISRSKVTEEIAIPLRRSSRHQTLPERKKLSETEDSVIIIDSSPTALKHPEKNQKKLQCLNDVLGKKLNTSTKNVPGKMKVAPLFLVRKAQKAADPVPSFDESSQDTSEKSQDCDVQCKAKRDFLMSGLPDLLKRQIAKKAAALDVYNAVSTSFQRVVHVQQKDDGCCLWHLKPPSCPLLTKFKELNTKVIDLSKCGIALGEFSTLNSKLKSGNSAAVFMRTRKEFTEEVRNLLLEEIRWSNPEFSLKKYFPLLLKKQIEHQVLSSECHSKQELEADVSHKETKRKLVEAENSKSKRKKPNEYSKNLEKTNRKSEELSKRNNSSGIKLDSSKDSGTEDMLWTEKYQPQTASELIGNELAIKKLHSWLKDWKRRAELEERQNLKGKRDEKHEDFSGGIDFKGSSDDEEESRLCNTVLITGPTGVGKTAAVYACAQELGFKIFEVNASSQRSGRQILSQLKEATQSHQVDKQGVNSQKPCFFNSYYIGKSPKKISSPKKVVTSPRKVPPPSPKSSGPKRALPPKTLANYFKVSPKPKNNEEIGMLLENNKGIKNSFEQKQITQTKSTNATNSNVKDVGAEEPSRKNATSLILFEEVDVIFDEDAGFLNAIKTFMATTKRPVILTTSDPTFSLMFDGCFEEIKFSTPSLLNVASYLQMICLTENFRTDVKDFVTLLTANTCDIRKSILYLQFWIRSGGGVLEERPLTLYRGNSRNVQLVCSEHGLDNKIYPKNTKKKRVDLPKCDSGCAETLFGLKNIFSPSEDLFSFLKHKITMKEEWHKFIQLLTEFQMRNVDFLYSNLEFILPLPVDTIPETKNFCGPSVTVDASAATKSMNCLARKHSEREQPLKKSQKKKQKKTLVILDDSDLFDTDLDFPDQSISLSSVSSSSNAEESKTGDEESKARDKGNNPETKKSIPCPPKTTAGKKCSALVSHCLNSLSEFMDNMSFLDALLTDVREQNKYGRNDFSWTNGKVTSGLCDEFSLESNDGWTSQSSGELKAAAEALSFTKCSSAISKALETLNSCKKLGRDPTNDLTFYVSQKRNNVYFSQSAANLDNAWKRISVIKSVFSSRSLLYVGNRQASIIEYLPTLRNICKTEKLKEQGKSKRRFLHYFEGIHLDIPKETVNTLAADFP
Summary of the method: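 Compounds reducing 5-fluorouridine-driven ELG1-luciferase signal in HEK293T cells were scored; exposure lasted 16 hr at 37 °C with luminescence detected via ONE-Glo.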

[2] = target: Thyrotropin-releasing hormone receptor (Homo sapiens) (UniProt P34981); test: qHTS for Small Molecule Agonists and Allosteric Enhancers of Human TRH Receptor: Validation Screen for Agonists (AID 493127;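 active = calcium activation more than 3 SD above the typical response in the agonist read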;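 note: intracellular calcium rise by fluo-8 fluorescence before TRH EC20 addition; 0% is about no effect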); details: TRH receptor agonist cell assay; at 2 µM; stronger effect = higher value
Chain of Thyrotropin-releasing hormone receptor (Homo sapiens) (P34981 whole entry, looked up): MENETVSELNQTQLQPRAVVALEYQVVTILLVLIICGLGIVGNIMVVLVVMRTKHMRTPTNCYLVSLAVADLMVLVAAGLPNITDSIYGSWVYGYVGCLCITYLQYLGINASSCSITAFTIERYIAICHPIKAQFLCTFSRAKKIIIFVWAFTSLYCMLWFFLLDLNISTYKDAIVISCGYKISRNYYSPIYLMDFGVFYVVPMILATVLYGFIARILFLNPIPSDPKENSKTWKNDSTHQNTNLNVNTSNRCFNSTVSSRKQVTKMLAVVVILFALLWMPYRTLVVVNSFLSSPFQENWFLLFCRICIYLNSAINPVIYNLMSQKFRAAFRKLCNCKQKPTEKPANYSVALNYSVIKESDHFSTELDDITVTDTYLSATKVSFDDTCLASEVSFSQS
Summary of the method: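 Kinetic fluorescence assay of agonist-induced calcium release: overnight-plated TRHR cells, room-temperature fluo-8 loading, baseline then compound addition with per-second reads.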

[3] = Nrf2 qHTS screen for inhibitors: Validation (AID 493153; active = well fitted inhibition curve with a large enough effect in the main read-out, with a control signal flat, not every such curve was filed as active); details: Potency: luciferase luminescence; viability change: measured here: cytotoxicity max response
Summary of the method: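 In this counterscreened reporter format, each well gives two signals: CellTiter-Fluor fluorescence for cytotoxicity and ARE-luciferase luminescence for Nrf2 function. A549 ARE_Fluc cells in 5% FBS OPTI-MEM were exposed to compound titrations for 18-24 h.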

[4] = qHTS for Inhibitors of Cell Surface uPA Generation: Validation Assay (AID 493164);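 note: RAW 264.7 macrophage cells exposed to compound for 18 h; 0% is about no effect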
Summary of the method: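 Compounds are titrated over seven points (2.45 nM–38.3 uM final) onto pre-plated RAW 264.7 cells and incubated for 18 h. Retained intracellular ATP, measured with ATP-Lite, indicates blocked lethal factor entry.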

[5] = target: Galactokinase (Homo sapiens) (UniProt P51570); test: qHTS Validation Assay for Inhibitors of Human Galactokinase (GALK) (AID 493189); note: 0% is about no effect
Summary of the method: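 Enzyme activity is inferred from ATP consumption: human GALK phosphorylates galactose (100 uM) using 35 uM ATP for 1 h at room temperature, and luciferase-based Kinase-Glo Plus reports unconsumed ATP.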

[6] = Validation screen for small molecules that induce DNA re-replication in SW480 colon adenocarcinoma cells (AID 504364); note: 0% is about no effect
Summary of the method: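 Hoechst-stained SW480 nuclei, imaged at 405 nm excitation after 48 hr compound exposure, were counted for elevated DNA content as the re-replication signal.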

[7] = target: Peptidyl-prolyl cis-trans isomerase NIMA-interacting 1 (Homo sapiens) (UniProt Q13526); test: qHTS Validation Assay to Find Inhibitors of Pin1 (AID 504536; active = well fitted inhibition curve with a large enough effect in the polarisation, with a control signal flat, not every such curve was filed as active; the % refers to the polarisation;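 note: 0% = full Pin1 enzyme wells and -100% = no-enzyme wells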)
Chain of Peptidyl-prolyl cis-trans isomerase NIMA-interacting 1 (Homo sapiens) (Q13526 whole entry, looked up): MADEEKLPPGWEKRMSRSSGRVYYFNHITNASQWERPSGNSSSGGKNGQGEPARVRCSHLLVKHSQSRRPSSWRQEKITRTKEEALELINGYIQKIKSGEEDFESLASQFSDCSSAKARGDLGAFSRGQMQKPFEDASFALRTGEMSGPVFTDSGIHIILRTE
Summary of the method: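 Fluorescence polarization competition: compounds (titration) displace HiFluor-488-labeled Pin1-1b peptide from Pin1 (0.3 uM final) in pH 7.5 HEPES buffer with DTT, 10 min at room temperature; %Activity normalized to no-enzyme wells, curves fitted.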

[8] = target: Phosphoglycerate kinase, glycosomal (Trypanosoma brucei brucei) (UniProt P07378); test: qHTS Validation Assay to Find Inhibitors of Phosphoglycerate Kinase (AID 504547);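 note: control wells lack PGK and mark full inhibition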
Summary of the method: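 Luminescence end-point (Kinase-Glo Plus, 10 min) after a 60 min room-temperature coupled reaction. GAPDH at 100nM final supplies 1,3-BPG to PGK. Buffer: 100mM TEA pH 7.6, 5mM MgCl2, 0.01% Tween-20. Wells lacking PGK served as controls.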

[9] = target: Ubiquitin carboxyl-terminal hydrolase 1 (Homo sapiens) (UniProt O94782); test: Inhibitors of USP1/UAF1: Pilot qHTS (AID 504865);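 note: rhodamine fluorescence freed from ubiquitin-rhodamine substrate followed over time; top concentration of the series differs between compounds; % is set by controls: 0 for no effect and ±100 for the full control effect; nearly all actives have a fitted effect of over 35% in size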
Chain of Ubiquitin carboxyl-terminal hydrolase 1 (Homo sapiens) (O94782 whole entry, looked up): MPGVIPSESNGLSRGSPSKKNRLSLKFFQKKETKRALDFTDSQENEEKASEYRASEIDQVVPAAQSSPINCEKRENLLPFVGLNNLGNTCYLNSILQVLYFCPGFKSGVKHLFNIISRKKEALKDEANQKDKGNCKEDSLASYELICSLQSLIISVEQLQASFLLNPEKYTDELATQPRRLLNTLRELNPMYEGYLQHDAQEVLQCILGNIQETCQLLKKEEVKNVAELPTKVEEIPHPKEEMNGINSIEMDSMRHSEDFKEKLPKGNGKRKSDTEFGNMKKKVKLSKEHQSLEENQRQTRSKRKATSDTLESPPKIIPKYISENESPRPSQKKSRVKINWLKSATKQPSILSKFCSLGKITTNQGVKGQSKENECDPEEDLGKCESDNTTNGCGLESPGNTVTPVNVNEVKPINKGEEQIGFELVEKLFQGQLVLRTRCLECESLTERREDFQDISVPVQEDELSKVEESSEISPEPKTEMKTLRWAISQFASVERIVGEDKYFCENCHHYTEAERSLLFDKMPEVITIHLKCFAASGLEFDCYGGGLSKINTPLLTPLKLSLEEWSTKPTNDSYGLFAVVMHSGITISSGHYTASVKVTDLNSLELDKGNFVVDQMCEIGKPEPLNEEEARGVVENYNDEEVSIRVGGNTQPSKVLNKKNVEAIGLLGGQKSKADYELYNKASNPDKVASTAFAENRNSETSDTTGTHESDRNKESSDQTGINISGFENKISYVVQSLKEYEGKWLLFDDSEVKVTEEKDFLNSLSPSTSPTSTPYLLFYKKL
Summary of the method: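 Enzyme-free wells gave the negative control, while test wells held 1nM USP1/UAF1 preincubated with compound for 15 min at room temperature. Ub-Rho at 150nM final started the reaction, and fluorescence at 480/540 nm was recorded kinetically.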

[10] = qHTS for Inhibitors of ATXN expression: Validation of Cytotoxic Assay (AID 588349); note: % is set by controls: 0 for no effect and ±100 for the full control effect
Summary of the method: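 Toxicity of test compounds toward HEK293 cells is scored from cellular ATP content measured by CellTiter Glo. Cells receive titrated doses and incubate 72 hr at 37 degrees C beforehand.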

[11] = qHTS for Inhibitors of ATXN expression: Validation (AID 588378); note: series mostly up to about 57 µM; % is set by controls: 0 for no effect and ±100 for the full control effect; nearly all actives have a fitted effect of over 75% in size
Summary of the method: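 After a 2 h attachment and 24 h compound incubation, HEK293-ATXN2-FFLuc wells are read for fluorescence at 405 nm excitation/525 nm emission as a viability measure, then for Bright-Glo luminescence reflecting ATXN2 expression.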

[12] = target: phosphoglycerate mutase (Leishmania major) (UniProt Q4Q090); test: qHTS Validation Assay to Find Inhibitors of Phosphoglycerate Mutase (AID 504548); note: series mostly up to about 58 µM; % is set by controls: 0 for no effect and ±100 for the full control effect
Summary of the method: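 Lm PGAM at 1.25 nM final with substrate in 100 mM TEA pH 7.6, 5 mM MgCl2, 0.01% Tween-20; 45 min at room temperature. Kinase-GloPlus added, 10 min, end-point luminescence read.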

[13] = target: DNA dC->dU-editing enzyme APOBEC-3G (Homo sapiens) (UniProt Q9HC16); test: qHTS for inhibitors of Vif-A3G interactions: Validation (AID 588379); note: 0% is about no effect
Chain of DNA dC->dU-editing enzyme APOBEC-3G (Homo sapiens) (Q9HC16 whole entry, looked up): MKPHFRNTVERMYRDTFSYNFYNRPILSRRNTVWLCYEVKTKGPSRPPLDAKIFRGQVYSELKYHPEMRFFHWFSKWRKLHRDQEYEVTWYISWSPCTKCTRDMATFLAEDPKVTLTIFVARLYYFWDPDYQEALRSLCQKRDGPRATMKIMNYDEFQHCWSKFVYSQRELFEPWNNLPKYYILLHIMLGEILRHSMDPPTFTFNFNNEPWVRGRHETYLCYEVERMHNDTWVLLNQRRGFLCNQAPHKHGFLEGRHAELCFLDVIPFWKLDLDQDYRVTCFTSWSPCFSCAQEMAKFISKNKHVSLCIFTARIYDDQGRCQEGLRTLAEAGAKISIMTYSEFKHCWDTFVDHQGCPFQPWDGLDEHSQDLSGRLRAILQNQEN
Summary of the method: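 Yellow fluorescence (Ex 488, Em 500-530) of Vif-coexpressing HeLa A3G-eYFP cells, scanned by Acumen cytometer, reports blocked A3G degradation. Cells plated at 700/well overnight at 37 deg C before compound addition, then a further overnight compound incubation at 37 deg C.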

[14] = target: Estrogen receptor (Homo sapiens) (UniProt P03372); test: qHTS assay for small molecule antagonists of estrogen receptor alpha signaling (AID 588513; active = well fitted curve in the direction sought with a large enough effect in the signal ratio, with a control signal flat, not every such curve was filed as active; the % refers to the signal ratio; note: % is set by controls: 0 for no effect and ±100 for the full control effect)
Summary of the method: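 Antagonist-mode qHTS in ER-alpha-UAS-bla HEK 293 cells: compound titration, 0.5nM estradiol for 18 h, CCF4 fluorescence, Hill-derived IC50.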

[15] = target: Estrogen receptor (Homo sapiens) (UniProt P03372); test: qHTS assay for small molecule agonists of estrogen receptor alpha signaling (AID 588514; calls by dose curve;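 note: 0% = vehicle only and 100% = reference agonist; nearly all actives have a fitted effect of over 70% in size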)
Summary of the method: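 Fluorescence from CCF4 cleavage reports ER-alpha-driven beta-lactamase expression in HEK 293 cells treated 18 hrs at 37 C. Data normalized to 17-beta-estradiol (20 nM) and DMSO, fitted to Hill equation.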

[16] = target: Bile acid receptor (Homo sapiens) (UniProt Q96RI1); test: qHTS assay for small molecule antagonists of farnesoid X receptor signaling (AID 588526; calls by dose curve; note: % is set by controls: 0 for no effect and ±100 for the full control effect)
Chain of Bile acid receptor (Homo sapiens) (Q96RI1 whole entry, looked up): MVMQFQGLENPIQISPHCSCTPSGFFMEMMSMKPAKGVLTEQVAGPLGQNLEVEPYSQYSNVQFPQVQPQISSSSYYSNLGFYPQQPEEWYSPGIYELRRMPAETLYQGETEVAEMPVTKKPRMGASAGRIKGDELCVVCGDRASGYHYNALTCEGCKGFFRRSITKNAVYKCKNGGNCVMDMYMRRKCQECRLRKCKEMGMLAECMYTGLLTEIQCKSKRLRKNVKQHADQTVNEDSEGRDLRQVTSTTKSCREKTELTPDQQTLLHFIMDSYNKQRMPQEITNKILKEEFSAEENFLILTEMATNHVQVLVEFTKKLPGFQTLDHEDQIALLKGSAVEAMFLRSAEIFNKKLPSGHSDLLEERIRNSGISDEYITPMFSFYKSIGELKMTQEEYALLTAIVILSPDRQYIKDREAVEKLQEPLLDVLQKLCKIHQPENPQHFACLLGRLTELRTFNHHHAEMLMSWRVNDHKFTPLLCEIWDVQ
Summary of the method: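 Beta-lactamase reporter antagonist mode: HEK293T FXR-UAS-bla cells, titrated compound, CDCA stimulation, 16 h 37 C, CCF4 dye 2 h RT. Data normalized to CDCA 50 uM and DMSO; Hill-fit IC50.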

[17] = target: Glucocorticoid receptor (Homo sapiens) (UniProt P04150); test: qHTS assay for small molecule agonists of glucocorticoid receptor signaling (AID 588532; active = well fitted curve in the direction sought with a large enough effect in the signal ratio, with a control signal flat; the % refers to the signal ratio;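 note: 100% = dexamethasone at 0.1 µM and 0% = DMSO only wells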); details: HeLa MMTV-bla, beta-lactamase ratio, agonist, 18 h; activation: stronger effect = higher value, percent of dexamethasone control, DMSO zero
Chain of Glucocorticoid receptor (Homo sapiens) (P04150 whole entry, looked up): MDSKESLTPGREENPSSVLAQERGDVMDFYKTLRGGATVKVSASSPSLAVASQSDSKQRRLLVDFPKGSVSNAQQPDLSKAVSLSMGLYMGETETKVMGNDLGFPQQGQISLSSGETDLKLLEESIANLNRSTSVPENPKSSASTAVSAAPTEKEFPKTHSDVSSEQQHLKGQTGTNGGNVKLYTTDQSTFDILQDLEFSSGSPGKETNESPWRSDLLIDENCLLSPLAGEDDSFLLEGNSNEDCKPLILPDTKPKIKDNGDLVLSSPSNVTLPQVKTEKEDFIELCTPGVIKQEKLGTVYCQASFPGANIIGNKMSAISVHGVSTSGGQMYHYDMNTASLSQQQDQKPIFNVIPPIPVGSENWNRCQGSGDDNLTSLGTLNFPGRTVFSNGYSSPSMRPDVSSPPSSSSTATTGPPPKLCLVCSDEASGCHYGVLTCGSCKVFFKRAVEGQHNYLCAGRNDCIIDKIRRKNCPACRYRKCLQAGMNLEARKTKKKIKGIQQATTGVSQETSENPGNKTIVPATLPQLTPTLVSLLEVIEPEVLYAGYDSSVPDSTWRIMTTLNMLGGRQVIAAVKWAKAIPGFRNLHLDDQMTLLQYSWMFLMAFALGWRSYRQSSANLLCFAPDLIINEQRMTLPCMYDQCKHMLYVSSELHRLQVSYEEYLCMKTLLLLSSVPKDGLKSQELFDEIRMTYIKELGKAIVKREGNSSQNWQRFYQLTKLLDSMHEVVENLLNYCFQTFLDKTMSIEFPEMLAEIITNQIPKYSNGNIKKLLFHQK
Summary of the method: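 Agonist-mode qHTS: GRE-driven beta-lactamase in HeLa cells exposed 18 h to titrated compounds (up to 92 uM), then CCF4 ratio read after 2 h at RT; Hill-fitted EC50, efficacy relative to 0.1 uM dexamethasone.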

[18] = target: Glucocorticoid receptor (Homo sapiens) (UniProt P04150); test: qHTS assay for small molecule antagonists of glucocorticoid receptor signaling (AID 588533; active = well fitted inhibition curve with a large enough effect in the signal ratio, with a control signal flat, not every such curve was filed as active; the % refers to the signal ratio)
Summary of the method: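 Antagonist-mode qHTS: compound titrations added to GRE-bla HeLa cells, then dexamethasone 2 nM final; 18 h, 37 C. CCF4 FRET fluorescence normalized to dexamethasone and DMSO; IC50 from Hill fit.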

CCc1c(C)[nH]c2c1C(=O)C(CN1CCOCC1)CC2 (stereo not given)
1.73%: viability change [3]
inactive: Potency [1] | activation [2] 0.75% | Potency [3] | outcome [4] | outcome [5] | outcome [6] | outcome [7] | outcome [8] | Potency [9] | Potency [10] | Potency [11]

CCN(Cc1ccncc1)C(=O)C(CO)c1ccccc1 (stereo not given)
inactive: Potency [1] | activation [2] 0.375% | Potency [3] | outcome [4] | outcome [5] | outcome [6] | outcome [7] | outcome [8] | outcome [12] | Potency [9] | Potency [10] | Potency [11]
-1.19%: viability change [3]

CCCN(CCC)C(=O)C(CCC(=O)O)NC(=O)c1ccccc1 (stereo not given)
inactive: Potency [1] | activation [2] 1.56% | Potency [3] | outcome [4] | outcome [5] | outcome [6] | outcome [7] | outcome [8] | outcome [12] | Potency [9] | Potency [10] | Potency [11]
-16.1%: viability change [3]

CCCCNc1ccc(C(=O)OCCN(C)C)cc1
2.59%: viability change [3]
inactive: Potency [1] | activation [2] 1.31% | Potency [3] | outcome [4] | outcome [5] | outcome [6] | outcome [7] | outcome [8] | outcome [12] | Potency [9] | Potency [10] | Potency [11]

O=C(O)CN(CCN(CC(=O)O)CC(=O)O)CCN(CC(=O)O)CC(=O)O
-0.829%: viability change [3]
inactive: Potency [1] | activation [2] 1.81% | Potency [3] | outcome [4] | outcome [5] | outcome [6] | outcome [7] | outcome [8] | Potency [9] | Potency [11]

C[N+](C)(C)CCOC(=O)CCC(=O)OCC[N+](C)(C)C
0.0745%: viability change [3]
inactive: Potency [1] | activation [2] 0.188% | Potency [3] | outcome [4] | outcome [5] | outcome [6] | outcome [7] | outcome [8] | Potency [9] | Potency [10] | Potency [11]

N[C@@H](COP(=O)(O)O)C(=O)O
6.46%: viability change [3]
inactive: Potency [1] | activation [2] 1% | Potency [3] | outcome [4] | outcome [5] | outcome [6] | outcome [7] | outcome [8] | Potency [9] | Potency [10] | Potency [11] | outcome [13]

O=c1[nH]c(=O)n([C@H]2C[C@H](O)[C@@H](CO)O2)cc1Br
1.73%: viability change [3]
inactive: Potency [1] | activation [2] 1% | Potency [3] | outcome [4] | outcome [5] | outcome [6] | outcome [7] | outcome [8] | Potency [9] | Potency [10] | Potency [11] | outcome [13] | outcome [14] | Potency [15] | outcome [16]

CN(C)CCOC(=O)COc1ccc(Cl)cc1
inactive: Potency [1] | activation [2] 0.188% | Potency [3] | outcome [4] | outcome [5] | outcome [6] | outcome [7] | outcome [8] | Potency [9] | Potency [10] | Potency [11]
9.38%: viability change [3]

NS(=O)(=O)c1cc2c(cc1Cl)NC(C1CC3C=CC1C3)NS2(=O)=O (stereo not given)
inactive: Potency [1] | activation [2] -0.25% | Potency [3] | outcome [4] | outcome [5] | outcome [6] | outcome [8] | outcome [12] | Potency [9] | Potency [10] | Potency [11]
12.8%: viability change [3]

NCCCNCCSP(=O)(O)O
inactive: Potency [1] | activation [2] 0.812% | Potency [3] | outcome [4] | outcome [5] | outcome [6] | outcome [7] | outcome [8] | Potency [9] | Potency [10] | Potency [11]
4.69%: viability change [3]

CN(C)C(=O)Oc1cccc([N+](C)(C)C)c1
0.794%: viability change [3]
inactive: Potency [1] | activation [2] 0.625% | Potency [3] | outcome [4] | outcome [5] | outcome [6] | outcome [7] | outcome [8] | outcome [12] | Potency [9] | Potency [10] | Potency [11]

CCCN(CCC)CCc1cccc2c1CC(=O)N2
inactive: Potency [1] | activation [2] -3.31% | Potency [3] | outcome [4] | outcome [5] | outcome [6] | outcome [7] | outcome [8] | outcome [12] | Potency [9] | Potency [10] | Potency [11]
1.11%: viability change [3]

CCO/C([O-])=N/c1c[n+](N2CCOCC2)no1
7.49%: viability change [3]
inactive: Potency [1] | activation [2] -0.0625% | Potency [3] | outcome [4] | outcome [5] | outcome [6] | outcome [7] | outcome [8] | outcome [12] | Potency [9] | Potency [10] | Potency [11]

CCCN1C[C@H](CSC)C[C@@H]2c3cccc4[nH]cc(c34)C[C@H]21
2.56%: viability change [3]
inactive: Potency [1] | activation [2] 1.44% | Potency [3] | outcome [4] | outcome [5] | outcome [6] | outcome [7] | outcome [8] | outcome [12] | Potency [9] | Potency [10] | Potency [11] | outcome [13]

CCCCNC(=O)NS(=O)(=O)c1ccc(C)cc1
-5.96%: viability change [3]
inactive: Potency [1] | activation [2] 1.25% | Potency [3] | outcome [4] | outcome [5] | outcome [6] | outcome [7] | outcome [8] | Potency [9] | Potency [10] | Potency [11] | outcome [16] | activation [17] -10.2% | Potency [18]

CCn1nc(C(=O)O)c(=O)c2cc3c(cc21)OCO3
-1.17%: viability change [3]
inactive: Potency [1] | Potency [3] | outcome [4] | outcome [5] | outcome [6] | outcome [7] | outcome [8] | outcome [12] | Potency [9] | Potency [10] | Potency [11] | outcome [13]

COC(=O)[C@@H](N)Cc1ccc(O)c(O)c1
inactive: Potency [1] | activation [2] 1% | Potency [3] | outcome [4] | outcome [5] | outcome [6] | outcome [8] | Potency [9] | Potency [11]
-11.8%: viability change [3]

— PubChem BioAssay (NCATS)
